In PubChem BioAssay:

Assay: basal RPMI8226 viability, no added stimulus, profiling panel, cell-based, calcein-AM fluorescence, 48 h, PK04 Diversity Set (AID 1166);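 note: cells grown under basal conditions without added stimulus; test concentration not given here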
Conditions: RPMI8226 myeloma viability, higher = more signal

Row | SMILES | z-score
1 | CC(C)(C)OC(=O)CC[C@]1(C(=O)N2CCCCC2)COC(c2ccc(OCCCO)cc2)=N1 | -0.225
2 | O=C1[C@@]23C=C(Br)[C@H](C[C@@H]2COC3)[C@@]12CO2 | -1.1
3 | O=C1C[C@@](C(=O)NCc2ccccc2)(c2ccc([N+](=O)[O-])cc2)[C@@H](c2ccc(CO)cc2I)N1CC12CC3CC(CC(C3)C1)C2 | -4.33
4 | O=C1C[C@@](C(=O)NCC(F)(F)F)(c2ccc([N+](=O)[O-])cc2)[C@@H](c2ccc(CO)cc2)N1CC12CC3CC(CC(C3)C1)C2 | -4.39
5 | CN1C(=O)C2C=CC(C(O)c3ccc(I)cc3)N(Nc3ccccc3)C2C1=O (stereo not given) | -0.0284
6 | COc1cc(C(O)C2C=CC3C(=O)N(Cc4ccccc4)C(=O)C3N2n2cnnc2)cc(OC)c1OC (stereo not given) | 1.46
7 | C=C(COC)/C(=C/C[C@@H](OC(=O)c1ccncc1)c1ccccc1OCCO)c1cc(C(=O)OC)ccc1OC | -1.63
8 | CC(C)C[C@@H]1NC(=O)[C@@]23C(=O)N[C@@H](Cc4ccccc4)C2[C@H](C)[C@@]2(C)O[C@H]2C3/C=C/C/C=C\CNC(=O)[C@@H](C)NC1=O (stereo not given in full) | -1.12
9 | CCCNC(=O)[C@@]1(Sc2ccc(C)cc2)CC(=O)N(C(C)C)[C@@H]1c1ccc(CO)cc1I | -2.09
10 | CN1C(=O)C2C(C1=O)C1C=C(CCCO)C2C(c2cccs2)N1Cc1cc2c(cc1Br)OCO2 (stereo not given) | -1.44
11 | C=C(CCCC)/C(=C/C[C@H](OC(C)=O)c1ccc(OCCO)cc1)c1cc(C(=O)OC)ccc1OC | -1.83
12 | COC(=O)[C@@]1(Cc2ccc(OC)cc2)[C@H]2c3cc(C(=O)N4CCCC4)n(Cc4ccc(OC(F)(F)F)cc4)c3C[C@H]2CN1C(=O)c1ccccc1 | -2.45
13 | CS(=O)(=O)CCOC(=O)C1=CC(CCCO)=CC(C2CC2)N(Cc2cccc(OC(F)(F)F)c2)C=C1C(=O)OCCS(C)(=O)=O (stereo not given) | -1.18
14 | COC(=O)C1=CC(CCCO)=CC(C)N(Cc2cccc(OC(F)(F)F)c2)C=C1C(=O)OC (stereo not given) | 0.286
15 | [N-]=[N+]=NCc1ccccc1[C@@H]1OC(c2ccc(OCCCO)cc2)=N[C@]1(Cc1ccccc1)C(=O)NCCN1CCOCC1 | 0.185
16 | CC(C)C(=C=CC[C@@H](O)c1cccc(OCCO)c1)C[C@@H](O)c1ccccn1 | 0.128
17 | O=C(NCC(O)CO)[C@@]1(CCS(=O)(=O)c2ccccc2)COC(c2ccc(OCCCO)cc2)=N1 (stereo not given in full) | -0.187
18 | CCOC(=O)C1=C[C@@H](c2ccccc2)N(S(=O)(=O)c2ccc(C)cc2)[C@H]1c1ccccc1 | -1.16

Row | SMILES | z-score
19 | CC(C)OC(=O)CC(=O)CC(O)c1ccc([N+](=O)[O-])cc1 (stereo not given) | 0.159
20 | COC(=O)C1N=C(c2ccc(OCCCO)cc2)N(c2ccccc2)O1 (stereo not given) | 0.5
21 | NC(=O)NCC#Cc1ccc2c(c1)[C@]1(C(=O)N2)[C@H](C(=O)N2CCN(c3ncccn3)CC2)[C@H]2C(=O)O[C@H](c3ccccc3)[C@H](c3ccccc3)N2[C@@H]1c1ccc(OCCO)cc1 | 0.86
22 | [N-]=[N+]=Nc1ccccc1C[C@]1(C(=O)O)N=C(c2ccc(OCCCO)cc2)O[C@H]1c1ccccc1 | 0.272
23 | C=C(/C(=C/C[C@@H](OC(C)=O)c1ccc(OCCO)cc1)c1cc(C(=O)OC)ccc1OC)C(C)C | -0.385
24 | COc1ccc(NC(=O)O[C@H]2[C@@H]3OC(=O)[C@H](Cc4cccc(Br)c4)C/C=C/C[C@@H](Cc4cccc(Br)c4)C(=O)O[C@H]3[C@@H](OC)O[C@@H]2CO)cc1 | -0.153
25 | [N-]=[N+]=NCc1ccccc1[C@H]1OC(c2ccc(OCCCO)cc2)=N[C@@]1(CCS(=O)(=O)c1ccccc1)C(=O)NCc1ccccc1 | 0.414
26 | COc1cc(NN2C(C(O)C3CCCCC3)C=CC3C(=O)N(C)C(=O)C32)cc(OC)c1OC (stereo not given) | 0.436
27 | O=C1[C@@H]2[C@@H](CC(COc3ccccc3)=C3[C@@H](CCc4ccccc4)OB(O)C[C@@H]32)C(=O)N1Cc1ccccc1 | -4.09
28 | O=C1OCCC=C[C@H]2OC34C=CCN(c5ccc(Cl)cc5)C(=O)[C@H]3N(CCCCCCO)C(=O)[C@@H]4C12 (stereo not given in full) | -1.1
29 | CCOC(=O)C[C@H]1[C@H](OC(=O)c2ccccc2-c2ccccc2)[C@@H](NC(=O)c2ccc3ccccc3n2)c2cc(OCCCO)ccc2N1C(=O)c1ccccc1 | -0.0468
30 | COC(=O)[C@@]1(Cc2ccc(OC)cc2)[C@H]2c3cc(C(=O)N4CCCC4)n(Cc4ccc(S(C)(=O)=O)cc4)c3C[C@H]2CN1C(=O)c1ccccc1 | -0.403
31 | C=C[C@@H](C)[C@@H](OC(=O)Nc1ccc(SC)cc1)c1ccc(OCCO)cc1 | -0.425
32 | NCCCCCNC(=O)[C@@H]1C[C@@H]2C(=O)N3CCC[C@H]3C(=O)N2[C@@H]1c1ccc(O)cc1 | 0.209
33 | O=C1OCCC/C=C\[C@H]2OC34C=CCN(c5ccc6ccccc6c5)C(=O)[C@H]3N(CCCO)C(=O)[C@@H]4C12 (stereo not given in full) | -0.686
34 | CC(=O)NCCCC[C@@H]1NC(=O)[C@@H]2C[C@H](C(=O)NCCCCCCN)[C@H](c3cccc(OCCO)c3)N2C1=O | -0.413
35 | COCCOC(=O)N1C(=O)[C@@]2(c3cc(C#CCNC(N)=O)ccc31)[C@H](c1ccc(OCCO)cc1)N1[C@H](c3ccccc3)[C@H](c3ccccc3)OC(=O)[C@H]1[C@@H]2C(N)=O | -0.668
